Reference: PubChem BioAssay
Unmarked numbers belong to inactive results.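 How the source made its calls: active means fluorescence slope higher than the sample average by over 3 SD (cut at about -0.22 in these data, passing the limit was not always enough); inactive means the rest.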

What follows are compounds tested against Voltage-gated potassium channel subunit beta-2 (Rattus norvegicus) (UniProt P62483) (assay: KvBeta enzyme negative modulators, primary screen, biochemical, NADPH fluorescence (AID 622;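 further: slope of raw intensity against log time taken from 70 to 1610 s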)). Conditions: recombinant KvBeta, 4-cyanobenzaldehyde reduction, at 10 µM, stronger effect = higher value.
Sequence of Voltage-gated potassium channel subunit beta-2 (Rattus norvegicus) (P62483 whole entry, looked up): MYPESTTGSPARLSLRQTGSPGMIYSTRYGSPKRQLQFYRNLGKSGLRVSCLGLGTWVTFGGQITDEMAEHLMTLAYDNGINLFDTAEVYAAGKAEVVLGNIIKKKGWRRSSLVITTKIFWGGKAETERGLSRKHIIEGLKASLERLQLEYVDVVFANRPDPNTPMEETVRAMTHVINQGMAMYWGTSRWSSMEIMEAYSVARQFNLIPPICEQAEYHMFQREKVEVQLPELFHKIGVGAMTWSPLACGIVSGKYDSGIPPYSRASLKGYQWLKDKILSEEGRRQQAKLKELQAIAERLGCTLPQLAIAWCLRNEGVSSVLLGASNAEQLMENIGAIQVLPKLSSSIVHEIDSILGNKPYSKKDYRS

| Compound | fluorescence slope |
| --- | --- |
| Cn1cnc2cc(NC(=O)c3ccc(Cl)cc3)ccc21 | -0.387 |
| CC(=O)NCC(=O)N(Cc1ccco1)C1(C(=O)NC2CCCCC2)CCCCC1 | -0.538 |
| COc1ccc2[nH]c(=O)c(CN(Cc3cccs3)S(=O)(=O)c3cccc4nsnc34)cc2c1 | -0.523 |
| Cc1ccc2oc(=O)c3cnn(CC(=O)NCCC(C)C)c3c2c1 | -0.602 |
| CC12CCC(C(=O)N3CCCCC3)(CC1=O)C2(C)C (stereo unspecified) | -0.299 |
| CC1(C)CC(=O)C=C(Nc2ccc(OCC(F)(F)C(F)F)cc2)C1 | -0.324 |
| Cc1cc(C)cc(-n2nnc(C(=O)NCc3ccco3)c2N)c1 | -0.557 |
| CC(C)Oc1ccc(N2CC(C(=O)Nc3ccccc3F)CC2=O)cc1 (stereo unspecified) | -0.438 |
| O=C(Nc1nccs1)c1cccc(NC(=O)C2CC2)c1 | -0.409 |
| CCOc1ccccc1C(=O)Nc1nnc(CC)s1 | -0.428 |
| COc1ccc(C(=O)N2CCN(S(=O)(=O)c3cc(Cl)ccc3OC)CC2)cc1 | -0.368 |
| [N-]=[N+]=CC(=O)CC(c1ccccc1)N1C(=O)c2ccccc2C1=O (stereo unspecified) | -0.609 |
| O=C(O)c1c(Cl)c(Cl)c(Cl)c(Cl)c1C(=O)N1CCOCC1 | -0.618 |
| CCOc1ccccc1OCC(=O)NCc1ccco1 | -0.409 |
| CC1CCN(Cc2ccc(NC(=O)C3CCN(c4nnc(-n5cccc5)s4)CC3)cc2)CC1 | -0.409 |
| Cc1cc(Oc2ccc(Cl)cc2)nc(-c2ccccc2O)n1 | -0.517 |
